About 410 targets per protein were measured; listed, in parts, are those with the strongest signals and a random draw of the rest.
Experiments:
Test in all cases: glycan array binding signal (z-score within array); higher = stronger binding
Conditions in all cases: glycan notation: IUPAC condensed, linker removed
[1] = molecular target: Fuc(a1-2)Gal(b1-3)GalNAc(b1-3)Gal
Procedure, shortened: (§1)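 The binding signal is a Z-score computed within each array and averaged over linkers. Arrays of the same protein sequence at different concentrations or buffers were also averaged together. Data originate from 3228 arrays in the Consortium for Functional Glycomics database, kept only where the protein sequence was available.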

[2] = molecular target: Fuc(a1-2)Gal(b1-3)GlcNAc(b1-3)[Gal(b1-4)GlcNAc(b1-6)]Gal(b1-4)Glc
Procedure, shortened: as §1

[3] = molecular target: Fuc(a1-2)Gal(b1-4)GlcNAc6S
Procedure, shortened: as §1

[4] = molecular target: Fuc(a1-2)Gal(b1-4)[Fuc(a1-3)]GlcNAc(b1-2)Man(a1-3)[Fuc(a1-2)Gal(b1-4)[Fuc(a1-3)]GlcNAc(b1-2)Man(a1-6)]Man(b1-4)GlcNAc(b1-4)[Fuc(a1-6)]GlcNAc
Procedure, shortened: as §1

[5] = molecular target: Fuc(a1-2)Gal6S(b1-3)GlcNAc6S
Procedure, shortened: as §1

[6] = molecular target: Fuc(a1-2)[Gal(a1-3)]Gal(b1-3)GlcNAc
Procedure, shortened: as §1

[7] = molecular target: Fuc(a1-2)[Gal(a1-3)]Gal(b1-4)GlcNAc
Procedure, shortened: as §1

[8] = molecular target: Fuc(a1-2)[Gal(a1-3)]Gal(b1-4)GlcNAc(b1-6)GalNAc
Procedure, shortened: as §1

[9] = molecular target: Fuc(a1-3)[Gal(b1-4)]Glc6S
Procedure, shortened: as §1

[10] = molecular target: Fuc(a1-3)[Gal(b1-4)]GlcNAc(b1-6)GalNAc
Procedure, shortened: as §1

[11] = molecular target: Fuc(a1-3)[Gal3S(b1-4)]Glc
Procedure, shortened: as §1

[12] = molecular target: Gal(a1-3)Gal(b1-4)GlcNAc(b1-2)Man
Procedure, shortened: as §1

[13] = molecular target: Gal(b1-3)GlcNAc
Procedure, shortened: as §1

[14] = molecular target: Gal(b1-3)GlcNAc(a1-3)Gal(b1-4)GlcNAc
Procedure, shortened: as §1

[15] = molecular target: Gal(b1-3)GlcNAc(b1-2)[Gal(b1-3)GlcNAc(b1-6)]Man(a1-6)[Gal(b1-3)GlcNAc(b1-2)Man(a1-3)]Man(b1-4)GlcNAc(b1-4)GlcNAc
Procedure, shortened: as §1

[16] = molecular target: Gal(b1-3)GlcNAc(b1-3)Gal(b1-4)GlcNAc(b1-2)[Gal(b1-3)GlcNAc(b1-3)Gal(b1-4)GlcNAc(b1-6)]Man(a1-6)[Gal(b1-3)GlcNAc(b1-3)Gal(b1-4)GlcNAc(b1-2)Man(a1-3)]Man(b1-4)GlcNAc(b1-4)[Fuc(a1-6)]GlcNAc
Procedure, shortened: as §1

[17] = molecular target: Gal(b1-3)[Fuc(a1-4)]GlcNAc(b1-2)Man
Procedure, shortened: as §1

[18] = molecular target: Gal(b1-3)[Fuc(a1-4)]GlcNAc(b1-3)Gal(b1-3)[Fuc(a1-4)]GlcNAc
Procedure, shortened: as §1

[19] = molecular target: Gal(b1-4)GlcNAc(b1-2)Man(a1-3)[Man(a1-6)]Man(b1-4)GlcNAc(b1-4)GlcNAc
Procedure, shortened: as §1

[20] = molecular target: Gal3S(b1-4)[Fuc(a1-3)]Glc6S
Procedure, shortened: as §1

[21] = molecular target: Gal3S4S(b1-4)GlcNAc
Procedure, shortened: as §1

[22] = molecular target: Gal3S6S(b1-4)GlcNAc
Procedure, shortened: as §1

[23] = molecular target: Gal6S(b1-3)GlcNAc
Procedure, shortened: as §1

[24] = molecular target: Gal6S(b1-3)GlcNAc6S
Procedure, shortened: as §1

[25] = molecular target: Gal6S(b1-4)GlcNAc6S
Procedure, shortened: as §1

[26] = molecular target: GalNAc(a1-3)Gal
Procedure, shortened: as §1

[27] = molecular target: GalNAc(b1-3)Gal(a1-6)Gal(b1-4)Glc
Procedure, shortened: as §1

[28] = molecular target: GlcNAc(a1-3)Gal(b1-4)GlcNAc
Procedure, shortened: as §1

[29] = molecular target: GlcNAc(a1-4)Gal(b1-3)GlcNAc
Procedure, shortened: as §1

[30] = molecular target: GlcNAc(a1-4)Gal(b1-4)GlcNAc(b1-3)Gal(b1-4)[Fuc(a1-3)]GlcNAc(b1-3)Gal(b1-4)[Fuc(a1-3)]GlcNAc
Procedure, shortened: as §1

[31] = molecular target: Gal(b1-4)GlcNAc(a1-6)Gal(b1-4)GlcNAc
Procedure, shortened: as §1

[32] = molecular target: Gal(b1-4)GlcNAc(b1-2)[Gal(b1-4)GlcNAc(b1-6)]Man(a1-6)[GlcNAc(b1-4)][Gal(b1-4)GlcNAc(b1-2)[Gal(b1-4)GlcNAc(b1-4)]Man(a1-3)]Man(b1-4)GlcNAc(b1-4)[Fuc(a1-6)]GlcNAc
Procedure, shortened: as §1

[33] = molecular target: Gal(b1-4)GlcNAc(b1-3)Gal(b1-4)GlcNAc
Procedure, shortened: as §1

[34] = molecular target: Gal4S6S(b1-4)GlcNAc
Procedure, shortened: as §1

[35] = molecular target: Gal6S(b1-4)GlcNAc
Procedure, shortened: as §1

[36] = molecular target: GalNAc(b1-3)Gal(a1-4)Gal(b1-4)GlcNAc
Procedure, shortened: as §1

[37] = molecular target: Glc(a1-4)Glc
Procedure, shortened: as §1

[38] = molecular target: GlcNAc(a1-4)Gal(b1-4)GlcNAc(b1-3)Gal(b1-4)GlcNAc
Procedure, shortened: as §1

[39] = molecular target: GlcNAc(b1-2)Man(a1-3)[GlcNAc(b1-4)][GlcNAc(b1-2)Man(a1-6)]Man(b1-4)GlcNAc(b1-4)[Fuc(a1-6)]GlcNAc
Procedure, shortened: as §1

[40] = molecular target: GlcNAc(b1-2)[GlcNAc(b1-4)]Man(a1-3)[GlcNAc(b1-2)Man(a1-6)]Man(b1-4)GlcNAc(b1-4)GlcNAc
Procedure, shortened: as §1

[41] = molecular target: GlcNAc(b1-2)[GlcNAc(b1-4)]Man(a1-3)[GlcNAc(b1-4)][GlcNAc(b1-2)Man(a1-6)]Man(b1-4)GlcNAc(b1-4)GlcNAc
Procedure, shortened: as §1

[42] = molecular target: GlcNAc(b1-3)Gal
Procedure, shortened: as §1

[43] = molecular target: GlcNAc(b1-3)Gal(b1-4)GlcNAc(b1-2)[GlcNAc(b1-3)Gal(b1-4)GlcNAc(b1-6)]Man(a1-6)[GlcNAc(b1-3)Gal(b1-4)GlcNAc(b1-2)Man(a1-3)]Man(b1-4)GlcNAc(b1-4)GlcNAc
Procedure, shortened: as §1

[44] = molecular target: Neu5Ac(a2-3)Gal(b1-4)GlcNAc(b1-2)Man(a1-3)[Neu5Ac(a2-6)Gal(b1-4)GlcNAc(b1-2)Man(a1-6)]Man(b1-4)GlcNAc(b1-4)GlcNAc
Procedure, shortened: as §1

[45] = molecular target: Neu5Ac(a2-3)Gal6S(b1-4)[Fuc(a1-3)]GlcNAc
Procedure, shortened: as §1

[46] = molecular target: Neu5Ac(a2-6)Gal(b1-4)GlcNAc(b1-2)Man(a1-3)[GlcNAc(b1-2)Man(a1-6)]Man(b1-4)GlcNAc(b1-4)GlcNAc
Procedure, shortened: as §1

[47] = molecular target: Neu5Ac(a2-6)Gal(b1-4)GlcNAc(b1-3)Gal(b1-4)GlcNAc
Procedure, shortened: as §1

[48] = molecular target: Neu5Ac(a2-6)Gal(b1-4)GlcNAc(b1-3)Gal(b1-4)GlcNAc(b1-3)GalNAc
Procedure, shortened: as §1

[49] = molecular target: Neu5Ac(a2-6)Gal(b1-4)GlcNAc(b1-6)[Gal(b1-3)]GalNAc
Procedure, shortened: as §1

[50] = molecular target: Neu5Ac(a2-8)Neu5Ac(a2-3)Gal(b1-4)GlcNAc
Procedure, shortened: as §1

[51] = molecular target: Neu5Ac(b2-6)GalNAc
Procedure, shortened: as §1

B1: Epa3to2 (Candida glabrata) (protein)
chain: MGSSHHHHHHSSGLVPRGSHMKRELSSQNPFGYPIGCSPQDVAIIPGLTMELYSYPIVSGTPPNCYDASYVDPEYPRTGYLKRKMVGKSTGVTGNLNYKYSVEKACMVKYGNLPAGYNYNEPLTVSNFTMILYGYFKAQTTGLHTFFVNADDLLYINFGAGNAFDCCKREDSKTKLGEYVAYDIWHVDSSKNKVSLFLEKDLYYPIRMFFNNRDNNSSLDLSFSVNGATDQISDFSGYLYSVPDQPDTCPAHIGYDTTCR
Q: Which results are given for B1?
A: glycan array binding signal (z-score) [1]: 3.03; glycan array binding signal (z-score) [2]: 1.2; glycan array binding signal (z-score) [3]: -0.709; glycan array binding signal (z-score) [4]: 2.47; glycan array binding signal (z-score) [5]: 2.11; glycan array binding signal (z-score) [6]: -0.392; glycan array binding signal (z-score) [7]: -0.27; glycan array binding signal (z-score) [8]: -0.714; glycan array binding signal (z-score) [9]: 0.316; glycan array binding signal (z-score) [10]: -1.35; glycan array binding signal (z-score) [11]: 0.878; glycan array binding signal (z-score) [12]: -0.911; glycan array binding signal (z-score) [13]: -0.751; glycan array binding signal (z-score) [14]: -0.807; glycan array binding signal (z-score) [15]: 0.52; glycan array binding signal (z-score) [16]: 0.293; glycan array binding signal (z-score) [17]: 0.761; glycan array binding signal (z-score) [18]: -1.46; glycan array binding signal (z-score) [19]: 0.07; glycan array binding signal (z-score) [20]: 0.958; glycan array binding signal (z-score) [21]: -0.354; glycan array binding signal (z-score) [22]: 2.42; glycan array binding signal (z-score) [23]: 0.814; glycan array binding signal (z-score) [24]: 3.65; glycan array binding signal (z-score) [25]: 2.45; glycan array binding signal (z-score) [26]: 1.49; glycan array binding signal (z-score) [27]: 1.12; glycan array binding signal (z-score) [28]: -1.07; glycan array binding signal (z-score) [29]: -1.92; glycan array binding signal (z-score) [30]: 2.65

B2: Epa13 (Candida glabrata) (protein)
chain: MGSSHHHHHHSSGLVPRGSHMASDSSENGYAHGCSPSIRAKLKPGLSMEIYSYALRPTDDHCWDSAYLDPMFPRTGYLTHKLLGKAEGIIGPLNFLAKNPACIPAVSTLPLAFHFPKPFTITNFTMLLYGYLSPKKTGKYTFKLLADDLLLMNFGADNAFDCCSHDATKDNIGEYVAYSVWPGVNKNVTVYLESGIYYPLRLFFNNRDAIAQLDFAYYFNDSPIRQTDFSGMFFSIPDSVKCPANI
Q: Which results are given for B2?
A: glycan array binding signal (z-score) [31]: 0.075; glycan array binding signal (z-score) [32]: -0.476; glycan array binding signal (z-score) [33]: -0.291; glycan array binding signal (z-score) [34]: -0.32; glycan array binding signal (z-score) [35]: 0.111; glycan array binding signal (z-score) [25]: 2.69; glycan array binding signal (z-score) [36]: -0.05; glycan array binding signal (z-score) [37]: -0.521; glycan array binding signal (z-score) [38]: 0.04; glycan array binding signal (z-score) [30]: -0.218; glycan array binding signal (z-score) [39]: 0.145; glycan array binding signal (z-score) [40]: -0.393; glycan array binding signal (z-score) [41]: -0.299; glycan array binding signal (z-score) [42]: -0.445; glycan array binding signal (z-score) [43]: 0.485; glycan array binding signal (z-score) [44]: -0.354; glycan array binding signal (z-score) [45]: -0.54; glycan array binding signal (z-score) [46]: -0.413; glycan array binding signal (z-score) [47]: -0.07; glycan array binding signal (z-score) [48]: -0.142; glycan array binding signal (z-score) [49]: -0.381; glycan array binding signal (z-score) [50]: -0.449; glycan array binding signal (z-score) [51]: -0.624
